Test results: paper PMC7862700, “An all-to-all approach to the identification of sequence-specific readers for epigenetic DNA modifications on cytosine”

Key:
Test in all cases: DAPPL (digital affinity profiling via proximity ligation, sequencing); 10 mM Tris-HCl pH 7.5, 50 mM NaCl, 1 mM DTT, 4% glycerol, room temperature, 30 min; GST-TFs on glutathione beads, 16-mer random dsDNA library, 0.1% formaldehyde crosslink after washing; high values mean tight binding
[1] = molecular target: T1, FEV (Homo sapiens, UniProt Q99581 1-238); conditions: protein: recombinant; tags: N-terminal GST; dsDNA, one strand shown
T1 sequence: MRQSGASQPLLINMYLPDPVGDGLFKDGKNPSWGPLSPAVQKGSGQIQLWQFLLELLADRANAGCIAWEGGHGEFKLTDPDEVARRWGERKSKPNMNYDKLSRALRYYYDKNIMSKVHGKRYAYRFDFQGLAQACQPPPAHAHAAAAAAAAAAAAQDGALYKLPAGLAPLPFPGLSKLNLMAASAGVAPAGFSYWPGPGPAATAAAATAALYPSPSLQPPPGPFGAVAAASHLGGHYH
Summary of the method: (§1)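 Pools of DNA-barcoded human transcription factors, expressed in yeast as GST fusions on glutathione beads and combined with a tag-only sample, were incubated with 200 nmole of a 16-mer random double-stranded DNA library. Incubation took 30 min at room temperature in Tris/NaCl/DTT/glycerol buffer and was followed by washing, 0.1% formaldehyde crosslinking, proximity ligation (BsaI/T4 ligase, 1 h, 37 °C), PCR amplification and sequencing on an Illumina NextSeq500. Binding signal is the ratio of a hexamer's read frequency for a factor to its frequency for the tag-only sample.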

[2] = molecular target: ETV5 (Homo sapiens, UniProt P41161 1-510); conditions: protein: recombinant; tags: N-terminal GST; dsDNA, one strand shown
Chain of ETV5 (P41161 whole entry): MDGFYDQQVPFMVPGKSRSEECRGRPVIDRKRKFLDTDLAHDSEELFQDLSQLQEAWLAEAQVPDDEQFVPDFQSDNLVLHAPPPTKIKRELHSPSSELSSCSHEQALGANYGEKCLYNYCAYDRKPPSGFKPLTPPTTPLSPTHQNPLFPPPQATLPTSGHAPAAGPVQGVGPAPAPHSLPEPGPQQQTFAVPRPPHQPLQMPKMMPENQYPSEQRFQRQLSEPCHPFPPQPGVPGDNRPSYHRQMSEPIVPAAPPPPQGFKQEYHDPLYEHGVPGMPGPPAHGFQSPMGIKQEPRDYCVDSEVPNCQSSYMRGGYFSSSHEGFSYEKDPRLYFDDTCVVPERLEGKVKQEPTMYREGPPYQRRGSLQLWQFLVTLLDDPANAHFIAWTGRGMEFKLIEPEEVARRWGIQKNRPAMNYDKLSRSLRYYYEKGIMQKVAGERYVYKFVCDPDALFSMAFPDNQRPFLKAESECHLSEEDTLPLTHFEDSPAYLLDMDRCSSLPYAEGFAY
Summary of the method: as §1

[3] = molecular target: HSF1 (Homo sapiens, UniProt Q00613 1-529); conditions: protein: recombinant; tags: N-terminal GST; chain copies: 3; dsDNA, one strand shown
Chain of HSF1 (Q00613 whole entry): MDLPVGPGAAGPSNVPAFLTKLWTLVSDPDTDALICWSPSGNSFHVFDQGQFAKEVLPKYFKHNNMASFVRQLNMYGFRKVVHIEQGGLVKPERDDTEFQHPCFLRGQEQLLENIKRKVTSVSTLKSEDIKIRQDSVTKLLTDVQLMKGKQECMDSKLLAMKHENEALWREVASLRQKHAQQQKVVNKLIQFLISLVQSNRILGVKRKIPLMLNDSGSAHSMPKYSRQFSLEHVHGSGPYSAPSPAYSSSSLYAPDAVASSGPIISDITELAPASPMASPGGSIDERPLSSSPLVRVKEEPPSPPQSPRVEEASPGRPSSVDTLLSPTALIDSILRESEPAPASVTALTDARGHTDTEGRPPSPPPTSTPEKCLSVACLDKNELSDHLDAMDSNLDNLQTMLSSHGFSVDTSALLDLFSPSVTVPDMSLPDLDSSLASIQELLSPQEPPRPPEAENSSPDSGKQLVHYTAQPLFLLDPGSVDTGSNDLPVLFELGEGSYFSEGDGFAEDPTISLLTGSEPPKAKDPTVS
Summary of the method: as §1

[4] = molecular target: T2, SPIC (Homo sapiens, UniProt Q8N5J4 1-248); conditions: protein: recombinant; tags: N-terminal GST; dsDNA, one strand shown
T2 sequence: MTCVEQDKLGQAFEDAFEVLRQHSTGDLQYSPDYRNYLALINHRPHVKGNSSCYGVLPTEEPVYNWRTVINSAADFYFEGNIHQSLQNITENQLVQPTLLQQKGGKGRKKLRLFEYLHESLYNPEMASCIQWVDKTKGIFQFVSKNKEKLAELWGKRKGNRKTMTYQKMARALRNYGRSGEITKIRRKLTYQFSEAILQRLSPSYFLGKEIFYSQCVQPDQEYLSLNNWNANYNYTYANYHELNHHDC
Summary of the method: as §1

[5] = molecular target: ELF4 (Homo sapiens, UniProt Q99607 1-663); conditions: protein: recombinant; tags: N-terminal GST; dsDNA, one strand shown
Chain of ELF4 (Q99607 whole entry): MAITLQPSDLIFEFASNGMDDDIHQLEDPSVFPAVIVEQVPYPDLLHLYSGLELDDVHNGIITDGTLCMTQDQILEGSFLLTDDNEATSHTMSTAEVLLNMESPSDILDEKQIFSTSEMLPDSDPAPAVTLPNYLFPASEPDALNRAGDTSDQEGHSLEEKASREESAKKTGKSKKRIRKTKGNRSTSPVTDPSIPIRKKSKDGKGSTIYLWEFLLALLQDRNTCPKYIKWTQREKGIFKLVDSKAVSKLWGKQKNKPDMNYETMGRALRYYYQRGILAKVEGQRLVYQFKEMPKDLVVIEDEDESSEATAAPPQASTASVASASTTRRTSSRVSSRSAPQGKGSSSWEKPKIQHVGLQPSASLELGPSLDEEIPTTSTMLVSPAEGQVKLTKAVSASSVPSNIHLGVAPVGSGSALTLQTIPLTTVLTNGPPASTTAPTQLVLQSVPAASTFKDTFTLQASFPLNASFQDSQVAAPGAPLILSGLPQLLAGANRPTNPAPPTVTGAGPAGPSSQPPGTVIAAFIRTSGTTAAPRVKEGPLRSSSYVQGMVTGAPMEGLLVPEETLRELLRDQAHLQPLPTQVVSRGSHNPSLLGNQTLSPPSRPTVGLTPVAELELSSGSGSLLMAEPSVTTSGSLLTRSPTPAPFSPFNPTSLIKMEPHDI
Summary of the method: as §1

[6] = molecular target: T3, ELK4 (Homo sapiens, UniProt P28324-2 1-405); conditions: protein: recombinant; tags: N-terminal GST; dsDNA, one strand shown
T3 sequence: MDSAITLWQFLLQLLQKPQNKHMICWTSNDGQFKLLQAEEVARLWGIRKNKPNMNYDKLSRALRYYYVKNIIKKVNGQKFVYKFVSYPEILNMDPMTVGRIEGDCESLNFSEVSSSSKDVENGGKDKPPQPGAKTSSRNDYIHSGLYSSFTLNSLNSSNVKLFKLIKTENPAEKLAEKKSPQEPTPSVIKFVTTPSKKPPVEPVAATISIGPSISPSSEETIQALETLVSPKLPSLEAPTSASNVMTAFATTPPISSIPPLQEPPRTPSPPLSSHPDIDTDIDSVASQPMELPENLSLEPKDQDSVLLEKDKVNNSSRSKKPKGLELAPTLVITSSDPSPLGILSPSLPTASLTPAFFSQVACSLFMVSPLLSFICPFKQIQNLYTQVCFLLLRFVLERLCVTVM
Summary of the method: as §1

[7] = molecular target: T4, ETV2 (Homo sapiens, UniProt O00321 1-342); conditions: protein: recombinant; tags: N-terminal GST; dsDNA, one strand shown
T4 sequence: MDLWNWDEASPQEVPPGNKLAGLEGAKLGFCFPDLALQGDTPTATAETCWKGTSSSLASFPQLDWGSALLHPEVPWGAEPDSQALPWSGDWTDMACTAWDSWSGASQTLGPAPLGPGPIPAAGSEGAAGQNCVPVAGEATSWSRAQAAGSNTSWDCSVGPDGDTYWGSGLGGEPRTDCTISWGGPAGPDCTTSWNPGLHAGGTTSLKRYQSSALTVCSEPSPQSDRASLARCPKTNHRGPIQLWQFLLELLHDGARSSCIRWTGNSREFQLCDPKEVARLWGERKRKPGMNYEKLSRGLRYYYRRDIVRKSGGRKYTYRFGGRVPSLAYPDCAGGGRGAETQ
Summary of the method: as §1

[8] = molecular target: T5, ELF3 (Homo sapiens, UniProt P78545 1-371); conditions: protein: recombinant; tags: N-terminal GST; dsDNA, one strand shown
T5 sequence: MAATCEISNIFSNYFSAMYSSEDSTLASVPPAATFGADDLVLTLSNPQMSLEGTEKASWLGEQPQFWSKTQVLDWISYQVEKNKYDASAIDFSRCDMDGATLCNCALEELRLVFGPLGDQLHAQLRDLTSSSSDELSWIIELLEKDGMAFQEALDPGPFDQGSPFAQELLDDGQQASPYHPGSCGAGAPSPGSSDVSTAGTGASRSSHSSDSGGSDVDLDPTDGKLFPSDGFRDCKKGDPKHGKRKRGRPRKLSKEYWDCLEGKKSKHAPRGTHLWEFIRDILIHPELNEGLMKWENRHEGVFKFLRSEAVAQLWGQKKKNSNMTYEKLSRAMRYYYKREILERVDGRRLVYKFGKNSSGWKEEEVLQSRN
Summary of the method: as §1

[9] = molecular target: CRX (Homo sapiens, UniProt O43186 1-299); conditions: protein: recombinant; tags: N-terminal GST; dsDNA, one strand shown
Chain of CRX (O43186 whole entry): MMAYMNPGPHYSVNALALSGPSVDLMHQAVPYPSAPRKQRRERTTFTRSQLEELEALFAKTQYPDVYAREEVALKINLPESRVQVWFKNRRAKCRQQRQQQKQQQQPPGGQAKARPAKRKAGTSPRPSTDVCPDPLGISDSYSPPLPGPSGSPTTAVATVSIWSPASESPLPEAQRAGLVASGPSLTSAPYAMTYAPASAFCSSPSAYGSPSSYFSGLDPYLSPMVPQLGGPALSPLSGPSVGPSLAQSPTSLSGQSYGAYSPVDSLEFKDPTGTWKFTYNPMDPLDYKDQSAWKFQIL
Summary of the method: as §1

[10] = molecular target: ETV1 (Homo sapiens, UniProt P50549 1-477); conditions: protein: recombinant; tags: N-terminal GST; dsDNA, one strand shown
Chain of ETV1 (P50549 whole entry): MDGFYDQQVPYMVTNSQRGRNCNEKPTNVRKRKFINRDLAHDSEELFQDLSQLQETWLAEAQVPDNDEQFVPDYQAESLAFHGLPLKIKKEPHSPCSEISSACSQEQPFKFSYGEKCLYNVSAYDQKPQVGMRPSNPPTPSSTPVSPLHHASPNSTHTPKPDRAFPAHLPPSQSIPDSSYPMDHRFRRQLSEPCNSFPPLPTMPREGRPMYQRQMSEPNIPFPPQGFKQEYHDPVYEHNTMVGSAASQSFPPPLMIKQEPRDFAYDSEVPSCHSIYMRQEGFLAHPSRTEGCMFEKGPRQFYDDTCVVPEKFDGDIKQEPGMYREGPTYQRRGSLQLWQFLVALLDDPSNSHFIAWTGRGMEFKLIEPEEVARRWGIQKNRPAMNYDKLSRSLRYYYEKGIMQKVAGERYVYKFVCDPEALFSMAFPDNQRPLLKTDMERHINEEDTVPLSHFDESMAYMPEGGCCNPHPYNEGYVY
Summary of the method: as §1

[11] = molecular target: T6, ERF (Homo sapiens, UniProt P50548 1-548); conditions: protein: recombinant; tags: N-terminal GST; dsDNA, one strand shown
T6 sequence: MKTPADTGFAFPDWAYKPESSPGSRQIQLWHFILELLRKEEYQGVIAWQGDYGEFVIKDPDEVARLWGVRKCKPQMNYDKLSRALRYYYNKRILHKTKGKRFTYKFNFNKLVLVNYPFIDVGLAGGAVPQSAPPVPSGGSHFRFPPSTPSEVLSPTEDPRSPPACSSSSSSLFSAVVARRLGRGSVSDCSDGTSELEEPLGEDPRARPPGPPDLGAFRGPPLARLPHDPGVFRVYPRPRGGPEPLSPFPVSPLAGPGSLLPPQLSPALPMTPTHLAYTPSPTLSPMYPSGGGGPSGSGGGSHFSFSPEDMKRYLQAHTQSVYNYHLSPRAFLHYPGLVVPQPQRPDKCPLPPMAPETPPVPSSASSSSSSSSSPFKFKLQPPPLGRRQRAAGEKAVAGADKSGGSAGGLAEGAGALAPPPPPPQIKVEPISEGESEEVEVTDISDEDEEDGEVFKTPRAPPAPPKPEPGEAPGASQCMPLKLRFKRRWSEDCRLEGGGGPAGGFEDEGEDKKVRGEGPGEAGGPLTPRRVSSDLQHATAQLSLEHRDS
Summary of the method: as §1

[12] = molecular target: T7, ETV3L (Homo sapiens, UniProt Q6ZN32 1-361); conditions: protein: recombinant; tags: N-terminal GST; dsDNA, one strand shown
T7 sequence: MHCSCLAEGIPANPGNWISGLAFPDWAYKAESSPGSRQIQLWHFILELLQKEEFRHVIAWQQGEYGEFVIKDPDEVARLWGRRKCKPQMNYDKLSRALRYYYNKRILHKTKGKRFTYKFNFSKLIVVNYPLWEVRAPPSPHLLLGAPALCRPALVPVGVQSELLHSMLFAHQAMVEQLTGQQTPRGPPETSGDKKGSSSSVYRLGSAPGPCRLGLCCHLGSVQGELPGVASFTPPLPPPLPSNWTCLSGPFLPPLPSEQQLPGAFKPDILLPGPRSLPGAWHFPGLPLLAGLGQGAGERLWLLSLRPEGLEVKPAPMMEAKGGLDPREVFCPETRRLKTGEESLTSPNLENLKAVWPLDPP
Summary of the method: as §1

[13] = molecular target: T8, ETS2 (Homo sapiens, UniProt P15036 1-469); conditions: protein: recombinant; tags: N-terminal GST; dsDNA, one strand shown
T8 sequence: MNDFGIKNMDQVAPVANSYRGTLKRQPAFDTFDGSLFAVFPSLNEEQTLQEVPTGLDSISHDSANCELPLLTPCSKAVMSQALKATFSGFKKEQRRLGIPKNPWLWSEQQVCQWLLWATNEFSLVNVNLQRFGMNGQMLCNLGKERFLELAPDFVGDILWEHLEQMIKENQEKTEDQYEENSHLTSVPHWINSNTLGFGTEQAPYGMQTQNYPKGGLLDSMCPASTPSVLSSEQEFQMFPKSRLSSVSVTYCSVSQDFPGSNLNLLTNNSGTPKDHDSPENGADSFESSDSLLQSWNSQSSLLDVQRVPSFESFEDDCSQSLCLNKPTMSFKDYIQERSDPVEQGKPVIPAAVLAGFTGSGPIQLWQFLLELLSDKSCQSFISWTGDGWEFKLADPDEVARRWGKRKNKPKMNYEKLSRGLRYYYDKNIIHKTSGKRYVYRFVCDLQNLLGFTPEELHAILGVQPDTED
Summary of the method: as §1

[14] = molecular target: T9, SPDEF (Homo sapiens, UniProt O95238 1-335); conditions: protein: recombinant; tags: N-terminal GST; dsDNA, one strand shown
T9 sequence: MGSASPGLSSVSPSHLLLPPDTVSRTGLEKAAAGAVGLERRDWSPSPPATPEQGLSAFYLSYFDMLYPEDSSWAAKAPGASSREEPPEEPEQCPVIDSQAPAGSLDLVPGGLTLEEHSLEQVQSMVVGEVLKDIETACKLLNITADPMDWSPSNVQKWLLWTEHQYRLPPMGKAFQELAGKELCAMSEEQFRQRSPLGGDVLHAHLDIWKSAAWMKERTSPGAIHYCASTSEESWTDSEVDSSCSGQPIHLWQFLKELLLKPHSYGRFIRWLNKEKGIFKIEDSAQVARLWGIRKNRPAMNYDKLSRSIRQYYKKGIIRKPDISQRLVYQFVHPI
Summary of the method: as §1

[15] = molecular target: T10, ETV7 (Homo sapiens, UniProt Q9Y603 1-341); conditions: protein: recombinant; tags: N-terminal GST; dsDNA, one strand shown
T10 sequence: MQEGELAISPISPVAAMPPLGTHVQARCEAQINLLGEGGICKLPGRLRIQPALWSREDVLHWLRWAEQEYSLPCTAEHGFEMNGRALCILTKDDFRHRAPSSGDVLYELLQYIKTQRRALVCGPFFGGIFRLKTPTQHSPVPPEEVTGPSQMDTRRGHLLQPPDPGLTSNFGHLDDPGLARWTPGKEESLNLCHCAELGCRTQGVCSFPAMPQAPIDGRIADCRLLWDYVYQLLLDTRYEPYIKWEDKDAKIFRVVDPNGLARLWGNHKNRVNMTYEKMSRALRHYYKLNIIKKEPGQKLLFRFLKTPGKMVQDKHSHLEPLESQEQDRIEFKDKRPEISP
Summary of the method: as §1

[16] = molecular target: T11, ELF5 (Homo sapiens, UniProt Q9UKW6-2 1-255); conditions: protein: recombinant; tags: N-terminal GST; dsDNA, one strand shown
T11 sequence: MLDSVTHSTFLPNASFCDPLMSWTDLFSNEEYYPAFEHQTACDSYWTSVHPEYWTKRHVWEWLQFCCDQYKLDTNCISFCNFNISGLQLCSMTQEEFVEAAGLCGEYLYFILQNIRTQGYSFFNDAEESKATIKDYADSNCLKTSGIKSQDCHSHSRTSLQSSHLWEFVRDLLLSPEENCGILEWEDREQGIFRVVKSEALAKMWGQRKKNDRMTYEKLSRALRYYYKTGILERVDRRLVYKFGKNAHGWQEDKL
Summary of the method: as §1

[17] = molecular target: T12, ETV3 (Homo sapiens, UniProt P41162-2 1-143); conditions: protein: recombinant; tags: N-terminal GST; dsDNA, one strand shown
T12 sequence: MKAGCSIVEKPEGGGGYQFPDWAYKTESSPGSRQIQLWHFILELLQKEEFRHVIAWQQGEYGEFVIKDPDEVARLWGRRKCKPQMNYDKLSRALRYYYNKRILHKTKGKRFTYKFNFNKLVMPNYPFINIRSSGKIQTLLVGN
Summary of the method: as §1

[18] = molecular target: ETV6 (Homo sapiens, UniProt P41212 1-452); conditions: protein: recombinant; tags: N-terminal GST; dsDNA, one strand shown
Chain of ETV6 (P41212 whole entry): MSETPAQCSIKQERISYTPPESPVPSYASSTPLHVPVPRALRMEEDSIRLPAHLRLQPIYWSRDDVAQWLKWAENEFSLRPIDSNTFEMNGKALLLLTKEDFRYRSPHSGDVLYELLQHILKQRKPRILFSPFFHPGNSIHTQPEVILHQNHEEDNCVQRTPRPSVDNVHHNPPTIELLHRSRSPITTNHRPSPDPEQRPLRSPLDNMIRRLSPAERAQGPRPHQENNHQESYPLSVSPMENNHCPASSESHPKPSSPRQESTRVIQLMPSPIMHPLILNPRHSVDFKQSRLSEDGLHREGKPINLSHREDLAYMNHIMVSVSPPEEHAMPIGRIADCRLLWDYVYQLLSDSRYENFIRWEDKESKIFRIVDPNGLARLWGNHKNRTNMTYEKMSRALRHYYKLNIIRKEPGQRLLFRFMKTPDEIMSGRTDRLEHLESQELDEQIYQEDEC
Summary of the method: as §1

**Q.** For GAAATC, which binding signal [1] is on record?
**A.** 2.32 fold enrichment (6-mer frequency, TF over GST control)

**Q.** And the binding signal [2]?
**A.** 1.58 fold enrichment (6-mer frequency, TF over GST control)

**Q.** What about the binding signal [3] of the same sequence?
**A.** 1.23 fold enrichment (6-mer frequency, TF over GST control)

**Q.** And the binding signal [4]?
**A.** 1.48 fold enrichment (6-mer frequency, TF over GST control)

**Q.** And the binding signal [5]?
**A.** 1.42 fold enrichment (6-mer frequency, TF over GST control)

**Q.** What about the binding signal [6] of the same sequence?
**A.** 1.31 fold enrichment (6-mer frequency, TF over GST control)

**Q.** What about the binding signal [7] of the same sequence?
**A.** 1.45 fold enrichment (6-mer frequency, TF over GST control)

**Q.** What about the binding signal [8] of the same sequence?
**A.** 1.27 fold enrichment (6-mer frequency, TF over GST control)

**Q.** And the binding signal [9]?
**A.** 1.26 fold enrichment (6-mer frequency, TF over GST control)

**Q.** What about the binding signal [10] of the same sequence?
**A.** 1.5 fold enrichment (6-mer frequency, TF over GST control)

**Q.** What about the binding signal [11] of the same sequence?
**A.** 1.31 fold enrichment (6-mer frequency, TF over GST control)

**Q.** And the binding signal [12]?
**A.** 1.42 fold enrichment (6-mer frequency, TF over GST control)

**Q.** What about the binding signal [13] of the same sequence?
**A.** 1.41 fold enrichment (6-mer frequency, TF over GST control)

**Q.** What about the binding signal [14] of the same sequence?
**A.** 1.4 fold enrichment (6-mer frequency, TF over GST control)

**Q.** What about the binding signal [15] of the same sequence?
**A.** 1.46 fold enrichment (6-mer frequency, TF over GST control)

**Q.** And the binding signal [16]?
**A.** 1.58 fold enrichment (6-mer frequency, TF over GST control)

**Q.** What about the binding signal [17] of the same sequence?
**A.** 1.42 fold enrichment (6-mer frequency, TF over GST control)

**Q.** And the binding signal [18]?
**A.** 1.49 fold enrichment (6-mer frequency, TF over GST control)
